PubChem BioAssay (Tox21)
Records with an inconclusive call do not appear. Where a call stands in place of a potency, no number is given. Values without a mark were called inactive. Activity calls are given as the source filed them. Unless noted, the call rests on the fitted dose curve; in most records, active means well fitted curve in the direction sought with a large enough effect in the repeat runs; inconclusive means weak or mixed curves; inactive means no such curve, though single readings can be large; an effect the other way counts as inactive or inconclusive.

What was measured:
[1] = qHTS assay to identify small molecule agonists of the NFkB signaling pathway (AID 1159509; active means well fitted curve in the direction sought with a large enough effect in the signal ratio in the repeat runs, not every such curve was filed as active; the % refers to the signal ratio; further: series mostly up to about 61 µM)
How it was run: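 Beta-lactamase reporter assay run in quantitative high-throughput format on an NF-kB-responsive ME-180 line, with 5 hr compound treatment and a FRET-based blue/green fluorescence readout.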

[2] = qHTS assay to identify small molecule agonists of the NFkB signaling pathway - cell viability counter screen (AID 1159515; calls by dose curve; further: series mostly up to about 61 µM; nearly all actives have a fitted effect of over 55% in size)
How it was run: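 Read by CellTiter-Glo luminescence (30 min, room temperature) in the wells also used for the beta-lactamase FRET read. ME-180 NFkB-bla cells at 2,000 per well were plated overnight, then exposed to compound for 5 hr at 37 C.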

[3] = qHTS assay to identify small molecule agonists of the endoplasmic reticulum stress response signaling pathway (AID 1159516; active means well fitted activation curve with a large enough effect in the signal ratio in the repeat runs, not every such curve was filed as active; the % refers to the signal ratio)
How it was run: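 Ratiometric FRET readout (405 nm excitation; 460 and 530 nm emission) of a beta-lactamase gene driven by the ER stress response element, after 2 hr substrate loading. HeLa ESRE-bla cells were seeded overnight and treated with compounds for only 5 hr at 37 C.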

[4] = qHTS assay to identify small molecule agonists of the endoplasmic reticulum stress response signaling pathway - cell viability counter screen (AID 1159517; calls by dose curve; further: series mostly up to about 61 µM; nearly all actives have a fitted effect of over 50% in size)
How it was run: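 Cytotoxicity of test compounds toward ESRE-bla HeLa cells was assessed after 5 hr exposure. The luminescent CellTiter-Glo signal was measured 30 min after reagent addition.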

[5] = qHTS assay to identify small molecule antagonists of the retinoid-related orphan receptor gamma (ROR-gamma) signaling pathway - cell viability counter screen (AID 1159520); further: nearly all actives have a fitted effect of over 50% in size
How it was run: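 Tet-on ROR gamma CHO cells (1,000/well) were plated 4 hr, given compounds in DMSO for 2 hr at 37 C, then induced with 1 uM final doxycycline for 16 hr. Viability was read as ATP by CellTiter-Glo luminescence after 30 min.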

[6] = qHTS assay to identify small molecule agonists of the AP-1 signaling pathway (AID 1159526; calls by dose curve)
[7] = target: Retinoic acid receptor RXR-alpha (Homo sapiens) (UniProt P19793); assay: qHTS assay to identify small molecule agonists of the RXR signaling pathway (AID 1159527; calls by dose curve; further: nearly all actives have a fitted effect of over 35% in size; further: potency means the concentration at half of the fitted maximal effect)
How it was run: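 Fluorescence ratio readout (460 vs 530 nm) from GeneBLAzer RXR-alpha HEK 293T cells after 16 hr compound treatment; cells seeded 5 hr beforehand in low-serum, charcoal-stripped medium.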

[8] = qHTS assay to identify small molecule agonists of the RXR signaling pathway - cell viability counter screen (AID 1159529);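 further: HEK 293T cells carrying an RXR-alpha UAS beta-lactamase reporter; series mostly up to about 77 µM; nearly all actives have a fitted effect of over 50% in size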
How it was run: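 Viability read-out for the RXR-alpha agonist qHTS: luminescent CellTiter-Glo signal after 30 min at RT. HEK 293T bla reporter cells, 2% charcoal-stripped FBS, 16 hr compound incubation; tetraoctyl ammonium bromide as cytotoxic control.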

[9] = qHTS assay to identify small molecule antagonists of the retinoid acid receptor (RAR) signaling pathway - cell viability counter screen (AID 1159551); further: nearly all actives have a fitted effect of over 35% in size
How it was run: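 Cytotoxicity counter screen: ATP content quantified by CellTiter-Glo luminescence in C3RL4 cells treated 6 hr at 37 C with compound and retinol (1 uM final). Cells plated at 1,000/well and cultured overnight before dosing.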

[10] = qHTS assay to identify small molecule antagonists of the retinoic acid receptor (RAR) signaling pathway (AID 1159552; further: nearly all actives have a fitted effect of over 50% in size)
How it was run: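 Using a RARE-driven luciferase construct in C3RL4 cells, retinol at 1 uM final provided the agonist stimulus while compounds were co-applied. After 6 hours at 37 C, luminescence was recorded to flag inhibitors of retinol signaling.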

[11] = qHTS assay to identify small molecule agonists of the retinoic acid receptor (RAR) signaling pathway (AID 1159553); further: potency means the concentration at half of the fitted maximal effect
How it was run: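 Luminescence was measured 30 min after luciferase reagent addition at room temperature. Before that, C3RL4 reporter cells (1,000 per well, plated overnight) were treated with compound for 6 hr at 37 C and 5% CO2.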

[12] = qHTS assay to identify small molecule antagonists of the vitamin D receptor (VDR) signaling pathway - cell viability counter screen (AID 743225); further: nearly all actives have a fitted effect of over 50% in size
How it was run: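 In this counter screen, VDR-bla HEK 293T cells receive test compound plus 3 nM final calcitriol for 16 h at 37C. Room-temperature steps of 2 h with the beta-lactamase substrate, then 30 min with CellTiter-Glo, precede the luminescence read.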

[13] = target: Nuclear receptor ROR-gamma (Homo sapiens) (UniProt P51449); assay: qHTS assay to identify small molecule antagonists of the retinoid-related orphan receptor gamma (ROR-gamma) signaling pathway (AID 1159521)
How it was run: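 Screening format: cell-based luciferase reporter in CHO cells with doxycycline-inducible RORγ. Compound pre-exposure lasts 2 h, doxycycline is 1 uM final, induction runs 16 h at 37 C, and ONE-Glo luminescence is read.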

[14] = qHTS assay to identify small molecule agonists of the AP-1 signaling pathway - cell viability counter screen (AID 1159525; calls by dose curve; further: nearly all actives have a fitted effect of over 55% in size)
How it was run: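 Each titration point was normalised to DMSO and tetra n-octyl ammonium bromide controls. The read was Cell Titer Glo luminescence after 30 min at RT, following 5 h compound exposure of ME-180 AP-1-bla cells at 37 °C.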

[15] = qHTS assay to identify small molecule antagonists of the estrogen related receptor (ERR) signaling pathway - cell viability counter screen (AID 1224818);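 further: series mostly up to about 46 µM; viability measured after 17.5 h of compound exposure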
How it was run: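 Cytotoxicity counter screen: fluorescence from CellTiter-Fluor, added after 17.5 h compound exposure at 37 C and read 30 min later. ERR cell line seeded at 2,000 cells/well, preincubated 6 h before dosing.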

[16] = qHTS assay to identify small molecule antagonists of the estrogen related receptor (ERR) signaling pathway (AID 1224819)
How it was run: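 LOPAC library screened for antagonism as reduced One-Glo luminescence in ERR reporter cells (2,000/well). Compounds were added after 6 h pre-incubation and left 18 h at 37C; reading followed a 30 min room-temperature reagent step.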

[17] = qHTS assay to identify small molecule agonists of the estrogen related receptor (ERR) signaling pathway (AID 1224820)
How it was run: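 Following a 6 h settling period, 2,000 ERR cells per well receive DMSO-dissolved compounds by pin tool and incubate 18 h at 37 C; agonist activity is scored from One-Glo luminescence read 30 min post-addition.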

[18] = tested on: estrogen-related receptor alpha (ERRalpha) with PGC-1alpha coactivator, human; assay: qHTS assay to identify small molecule antagonists of the estrogen related receptor signaling pathway with the pleiotropic PPARgamma coactivator (PGC) (AID 1224821; calls by dose curve)
How it was run: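 Screening used NTP's PGC/ERR cells, dosed via pin tool with compound in DMSO alongside positive and negative controls. After 18 h at 37 C, One-Glo reagent sat 30 min at room temperature before luminescence detection.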

[19] = qHTS assay to identify small molecule antagonists of the estrogen related receptor signaling pathway with the pleiotropic PPARgamma coactivator (PGC) cell viability counter screen (AID 1224822; further: series mostly up to about 46 µM)
How it was run: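 Viability counter-screen read by fluorescence intensity after 30 min with CellTiter-Fluor at 37 C; PGC/ERR reporter cells were exposed to compounds for 17.5 h at 37 C following a 6 h preincubation.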

[20] = qHTS assay to identify small molecule agonists of the estrogen related receptor signaling pathway with the pleiotropic PPARgamma coactivator (PGC) (AID 1224823)
How it was run: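 In this quantitative high-throughput screen, an 18 h, 37 C treatment of PGC/ERR cells with compounds in DMSO preceded a One-Glo luminescence read taken after 30 min at room temperature.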

Chain of Retinoic acid receptor RXR-alpha (Homo sapiens) (P19793 whole entry, looked up): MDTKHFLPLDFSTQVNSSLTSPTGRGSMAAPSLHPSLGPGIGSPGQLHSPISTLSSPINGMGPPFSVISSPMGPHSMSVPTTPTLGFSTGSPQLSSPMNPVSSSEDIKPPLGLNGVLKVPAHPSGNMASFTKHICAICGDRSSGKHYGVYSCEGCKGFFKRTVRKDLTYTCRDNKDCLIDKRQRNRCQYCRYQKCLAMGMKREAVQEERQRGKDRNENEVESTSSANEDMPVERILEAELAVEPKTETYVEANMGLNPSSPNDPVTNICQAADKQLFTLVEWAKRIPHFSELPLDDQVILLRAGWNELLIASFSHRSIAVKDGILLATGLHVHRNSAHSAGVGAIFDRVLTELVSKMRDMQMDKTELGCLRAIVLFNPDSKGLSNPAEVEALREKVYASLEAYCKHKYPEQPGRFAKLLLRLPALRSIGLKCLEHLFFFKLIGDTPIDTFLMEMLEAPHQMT

| SMILES | outcome [1] | outcome [2] | outcome [3] | outcome [4] | Potency [5] | Potency [6] | Potency [7] | Potency [8] | outcome [9] | Potency [10] | Potency [11] | Potency [12] | Potency [13] | outcome [14] | outcome [15] | outcome [16] | outcome [17] | outcome [18] | outcome [19] | outcome [20] |
| --- | --- | --- | --- | --- | --- | --- | --- | --- | --- | --- | --- | --- | --- | --- | --- | --- | --- | --- | --- | --- |
| CCCCCCCOC(=O)CCC | inactive | inactive | inactive | inactive | inactive | inactive | inactive | inactive | inactive | inactive | inactive |  |  |  |  |  |  |  |  |  |
| CC1(O)CSC(C)(O)CS1 (stereo unspecified) | inactive | inactive |  | inactive | inactive |  |  | inactive | inactive | inactive | inactive | inactive | inactive | inactive |  |  |  |  |  |  |
| CCCN(CCC)C(=O)C(CCC(=O)O)NC(=O)c1ccccc1 (stereo unspecified) | inactive | inactive | inactive | inactive | inactive | inactive | inactive | inactive | inactive |  | inactive | inactive |  |  | inactive | inactive | inactive | inactive | inactive | inactive |
| Cc1ccccc1C(=O)Nc1ccc(C(=O)N2CCCC(O)c3cc(Cl)ccc32)c(C)c1 (stereo unspecified) | inactive | inactive | inactive | inactive | inactive |  |  |  | inactive |  | inactive | inactive |  | inactive |  |  |  |  |  |  |
| CNCCC(Oc1ccccc1OC)c1ccccc1 (stereo unspecified) | inactive | inactive | inactive | inactive | inactive |  | inactive | inactive | inactive |  |  | inactive |  | inactive | inactive | inactive | inactive | inactive | inactive | inactive |
| CCOc1ccc2nc(N)sc2c1 | inactive | inactive |  | inactive | inactive | inactive | inactive |  | inactive |  | 3.83 µM (active) | inactive |  |  |  |  |  |  |  |  |
| CC(=O)OC(C)OC(C)=O | inactive | inactive |  | inactive | inactive | inactive | 2.01 µM (active) |  | inactive | inactive | inactive | inactive |  | inactive |  |  |  |  |  |  |
| CN1CCN(c2c(F)cc3c(=O)c(C(=O)O)cn4c3c2SCC4)CC1 | inactive | inactive |  | inactive | inactive | inactive | inactive | inactive | inactive | inactive | inactive | inactive |  | inactive |  |  |  |  |  |  |
| O=C(Cl)c1cccc([N+](=O)[O-])c1 | inactive | inactive |  | inactive | inactive | inactive |  | inactive | inactive |  | inactive |  |  | inactive |  |  |  |  |  |  |
| CC/C=C\CCOC(=O)CCCCC | inactive | inactive |  | inactive | inactive | inactive | inactive | inactive | inactive | inactive | inactive |  |  | inactive |  |  |  |  |  |  |
| CCCCCOc1ccc(C2SC(=O)NC2=O)cc1OCC (stereo unspecified) | inactive | inactive |  | inactive | inactive | inactive |  |  | inactive | inactive | 21.1 µM (active) |  |  |  |  |  |  |  |  |  |
| Cc1ccc(C=O)s1 | inactive | inactive |  | inactive | inactive |  |  |  | inactive |  |  | inactive | inactive | inactive |  |  |  |  |  |  |
| CC(C)NC[C@@H](O)COc1cccc2ccccc12 | inactive | inactive |  | inactive | inactive |  |  |  | inactive | inactive | inactive | inactive | inactive | inactive |  |  |  |  |  |  |
| CC(=O)N(CC(O)CN(C(C)=O)c1c(I)c(C(=O)NCC(O)CO)c(I)c(C(=O)NCC(O)CO)c1I)c1c(I)c(C(=O)NCC(O)CO)c(I)c(C(=O)NCC(O)CO)c1I (stereo unspecified) | inactive | inactive |  | inactive | inactive | inactive | inactive | inactive | inactive | inactive | inactive | inactive |  | inactive |  |  |  |  |  |  |
| N#CSCC(=O)O | inactive | inactive |  | inactive | inactive | inactive | inactive | inactive | inactive | inactive | inactive | inactive |  | inactive |  |  |  |  |  |  |
| CCC/C=C/CO |  | inactive | inactive | inactive | inactive | inactive | inactive | inactive | inactive |  | inactive | inactive |  |  |  |  |  |  |  |  |
| CC(C)(C)C1CCCCC1=O (stereo unspecified) | inactive | inactive |  | inactive | inactive | inactive | inactive | inactive | inactive | inactive | inactive | inactive |  | inactive |  |  |  |  |  |  |
| CCCCNCCCC | inactive | inactive |  | inactive | inactive | inactive | inactive | inactive | inactive | inactive | inactive | inactive |  | inactive |  |  |  |  |  |  |
| CCOC(=O)c1cc(=O)c2c(OCC(COc3cccc4oc(C(=O)OCC)cc(=O)c34)OC(=O)[C@@H](N)CCCCN)cccc2o1 | inactive | inactive |  | inactive | inactive | inactive | inactive | inactive | inactive | inactive | inactive | inactive |  | inactive |  |  |  |  |  |  |
| N#Cc1ccc(C(c2ccc(C#N)cc2)n2cncn2)cc1 | inactive | inactive |  | inactive | inactive | inactive | inactive | inactive | inactive | inactive | inactive | inactive |  | inactive |  |  |  |  |  |  |
| CC(CNC1CCCCC1)OC(=O)c1ccccc1 (stereo unspecified) | inactive | inactive |  | inactive | inactive | inactive | inactive | inactive | inactive | inactive | inactive | inactive |  | inactive |  |  |  |  |  |  |
| NS(=O)(=O)c1cc(-c2nn[nH]n2)c(NCc2cccs2)cc1Cl | inactive | inactive |  | inactive | inactive | inactive | inactive |  | inactive |  | inactive | inactive | inactive |  |  |  |  |  |  |  |
